Experimental data published in PubChem BioAssay (NCI).
The panel holds about 83,000 compounds, 20% with a hit somewhere; the sample as a whole holds those more often.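 Cell lines were cultured in 96-well plates, exposed to a single compound concentration, and assessed for percent growth 48 hours later.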 Values without a mark were called inactive. The source made the active and inactive calls. The calls were made as follows: active = growth percent below 10; inactive = the rest.

How the values were obtained:
Assay in all cases: NCI-60 one-dose screen, 48 h (100 = growth as untreated, 0 = no growth, -100 = all killed)
[1] = tested on: NCI-H23 lung; conditions: 10 µM unless noted
[2] = tested on: NCI-H226 lung; conditions: 10 µM unless noted
[3] = tested on: NCI-H322M lung; conditions: 10 µM unless noted
[4] = tested on: HOP-62 NSCLC; conditions: 10 µM unless noted
[5] = tested on: NCI-H460 lung; conditions: 10 µM unless noted
[6] = tested on: HOP-92 NSCLC; conditions: 10 µM unless noted
[7] = tested on: A549/ATCC NSCLC; conditions: 10 µM unless noted
[8] = tested on: COLO 205 colon; conditions: 10 µM unless noted
[9] = tested on: 786-0 renal; conditions: 10 µM unless noted
[10] = tested on: NCI-H522 lung; conditions: 10 µM

| SMILES | growth [1] | growth [2] | growth [3] | growth [4] | growth [5] | growth [6] | growth [7] | growth [8] | growth [9] | growth [10] |
| --- | --- | --- | --- | --- | --- | --- | --- | --- | --- | --- |
| CCCCCN(CCCCC)CCCNc1c2c(nc3ccc(Cl)cc13)CCCC2 | 30.7% | 50.8% | 73.8% | 44.3% | 34% | -6.23% (active) | 31.8% | -11% (active) |  |  |
| O=C1CSC(c2ccccc2Cl)N1c1nnc(Cn2nnc3ccccc32)o1 (stereo unspecified) | 80.6% | 96.1% | 80.9% | 91.9% | 88% | 56.8% | 59.9% | 106% | 88.7% |  |
| COc1ccc(C2=NN(C(C)=O)C(c3c(C)nn(-c4ccccc4)c3N3CCOCC3)C2)cc1 (stereo unspecified) | 100% | 92.1% | 101% | 87.9% | 98.7% | 86.9% | 85.5% | 90.9% | 93% |  |
| CC(C)=CCCC(C)c1ccc(C)c2c1OCN(CC1CCNCC1)C2 (stereo unspecified) | 81.9% | 103% | 99.1% | 95.4% | 24.6% | 12.3% | 54.1% | 75.9% | -60.1% (active) |  |
| CCOC(=O)N1CCC(N=C2CSc3nnc(-c4cc(C(F)(F)F)cc(C(F)(F)F)c4)n3N2)CC1 | 15.3% | 29.4% | 67.4% | -4.27% (active) | 18.2% | 19.9% | 21.5% | -9.91% (active) |  |  |
| COC(=O)C1(NC(=O)CNC(=O)OCc2ccccc2)CCCC1 | 106% | 99.1% | 113% | 111% | 111% | 85.2% | 95.3% | 125% | 95.3% |  |
| CCN1CCN(c2nc(NNC(=O)Cc3ccccc3)nc(N3CCN(C(c4ccccc4)c4ccccc4)CC3)n2)CC1 | 95.1% | 95% | 105% | 74.5% | 11.1% | 82.9% | 46.6% | -41.3% (active) | 64.1% |  |
| CO[C@H]1/C=C/O[C@@]2(C)Oc3c(C)c(O)c4c(O)c(c(/C=N/N5C(C)CN(Cc6ccc(C#N)cc6)CC5C)c(O)c4c3C2=O)NC(=O)/C(C)=C\C=C\[C@H](C)[C@H](O)[C@@H](C)[C@@H](O)[C@@H](C)[C@H](OC(C)=O)[C@@H]1C (stereo partly specified) | 11.5% | 49.5% | 28.7% | 43.8% | 3.3% (active) | 27.1% | 21.7% | 1.58% (active) | 14.1% |  |
| CCCCCCCCCCCCCCCCNC(=O)Nc1ccc2ccccc2c1 | 103% | 108% | 110% | 105% | 99.2% | 74.5% | 107% | 103% | 104% |  |
| COc1cnc2c(c1)C(=O)c1c-2n(CCCN2CCCC2)c(=O)c2cc(F)ccc12 | -19.5% (active) | -81.2% (active) | 4.72% (active) | -16.4% (active) | -47.9% (active) | -5.39% (active) | -80.4% (active) | -6.43% (active) | -88.5% (active) |  |
| Cc1cc(=O)oc2cc(OCCn3c(C)nn(-c4ccc(Cl)cc4)c3=O)ccc12 | 45.8% | 50.1% | 58.7% | 27.4% | 17.2% | 47.4% | 30.2% | 10.6% | 32.9% |  |
| c1ccc(CN=C(NCc2ccccc2)NCc2ccccc2)cc1 | 42.4% | 51.1% | 75.6% | 78.6% | 73.4% | 48.5% | 47.3% | 41.3% | 73.1% |  |
| CC[C@@H](c1ccc(O)c(O)c1)[C@@H](CC)c1ccc(O)c(O)c1 | 96.6% | 105% | 97% | 106% | 111% | 69.6% | 107% | 9.38% (active) | 100% |  |
| N#Cc1c(-c2ccccc2)cc(-c2ccccc2)n(CCCCCCC(=O)O)c1=O | 96.7% | 93.1% | 96.5% | 94.4% | 102% | 125% | 102% | 111% | 105% |  |
| COC(=O)[C@H](CCCCNC(=O)OCc1ccccc1)NC(=O)[C@@H](NC(=O)Nc1cc(C(F)(F)F)cc(C(F)(F)F)c1)C(C)C | -45.6% [100 µM] (active) | 39% [100 µM] | 19.9% [100 µM] | -84.2% [100 µM] (active) | -23.1% [100 µM] (active) | -69.5% [100 µM] (active) | 45.1% [100 µM] | -12.8% [100 µM] (active) | -91.7% [100 µM] (active) |  |
| COc1cnc2c(c1)C(=O)c1c-2n(CCCN2CCNCC2)c(=O)c2cc(F)ccc12 | -3.16% (active) | -57.6% (active) | 13.7% | -8.55% (active) | -58.4% (active) | -7.94% (active) | -70.4% (active) | -10.5% (active) | -94.3% (active) |  |
| O=C1/C(=C/c2cccc(Cl)c2)CCc2ccccc21 | 101% | 98.5% | 98.5% | 105% | 107% | 72.6% | 90.2% | 111% | 94.8% |  |
| O=c1[nH]c(N2CCC(Cc3ccccc3)CC2)nc2sc3c(c12)CCCC3 | 95.9% | 92.3% | 97.1% | 94.5% | 102% | 91.2% | 77.5% | 105% | 105% |  |
| C[C@@H]1C[C@@H]([C@@H](CC2CC(=O)NC(=O)C2)OC(=O)CC(=O)c2ccccc2)C(=O)[C@@H](C)C1 | 13.9% | 4.07% (active) | -19.5% (active) | 13.5% | 12.1% | 9.2% (active) | 1.76% (active) | 10.2% | 1.2% (active) |  |
| CCCCc1n(Cc2ccc3ccccc3c2)cc[n+]1Cc1ccc2ccccc2c1 | -23.8% (active) | -0.475% (active) | 23.3% | -2.71% (active) | -13.1% (active) | -38.2% (active) | 29.8% | -77.1% (active) | -18.4% (active) |  |
| COc1ccc(C2=NN(C(C)=O)C(c3cccc(Nc4ccnc5cc(Cl)ccc45)c3)C2)cc1 (stereo unspecified) | 60.7% | 74.5% | 63.9% | 38% | 64.9% | 32.7% | 45.5% | 19.1% | 58.6% |  |
| CCCCCCCCCCOC(C)=O | 113% | 98.6% | 107% | 108% | 110% | 89.3% | 106% | 116% | 114% |  |
| CN(C)CCCN=c1cc2c(=O)n(CCCN(C)C)c(=O)c3c(NCCCN(C)C)cc4c(O)n(CCCN(C)C)c(=O)c1c4c3-2 | 21.1% | -33.2% (active) | -26.9% (active) | -11.4% (active) | -43.5% (active) | -0.168% (active) | -30.8% (active) | -56.6% (active) | -47.5% (active) |  |
| CCOC(=O)C(Br)=P(c1ccccc1)(c1ccccc1)c1ccccc1 | 109% | 104% | 99.4% | 114% | 116% | 101% | 106% | 103% | 103% |  |
| COC(=O)c1cc2c(/C=C3/NC(=S)NC3=O)coc2n1C | 103% | 110% | 87.1% | 89.3% | 115% | -38.5% (active) | 104% | 97.7% | 98.2% |  |
| c1cc[n+](Cc2ccnc3ccccc23)cc1 | 123% | 93.9% | 111% | 94.1% | 106% | 47.9% | 107% | 104% | 107% |  |
| COc1cc(/C=C/C(=O)CC(=O)/C=C/c2ccc(OC(=O)CCNC34CC5CC(CC(C5)C3)C4)c(OC)c2)ccc1OC(=O)CCNC12CC3CC(CC(C3)C1)C2 | 28.5% | 39.8% | 63.4% | 66.9% | 10.3% | 18.5% | 63.1% | 45.9% | 16.7% |  |
| COc1ccc2c3c(ccc2c1)C(=O)/C(=C\O)CC3 | 96.7% | 106% | 110% | 114% | 102% | 96.4% | 109% | 105% | 103% |  |
| CC(C)N(Cc1ccccc1)c1c(Cl)ssc1=O | 106% | 101% | 109% | 113% |  | 82.5% | 88.8% | 106% | 102% |  |
| COc1ccc2nc(N/N=C(\C)c3ccccn3)cc(C)c2c1 | 19.8% | -49.5% (active) | 8.51% (active) | 2.82% (active) |  | 7.16% (active) |  | -78.2% (active) | -89.7% (active) | -20.8% (active) |
